Data on one sequence can be found in article PMC7862700, “An all-to-all approach to the identification of sequence-specific readers for epigenetic DNA modifications on cytosine”.

What all share (test): DAPPL (digital affinity profiling via proximity ligation, sequencing); 10 mM Tris-HCl pH 7.5, 50 mM NaCl, 1 mM DTT, 4% glycerol, room temperature, 30 min; GST-TFs on glutathione beads, 16-mer random dsDNA library, 0.1% formaldehyde crosslink after washing; high values mean tight binding
The target in one assay is T1, FEV (Homo sapiens, UniProt Q99581 1-238).
T1 sequence: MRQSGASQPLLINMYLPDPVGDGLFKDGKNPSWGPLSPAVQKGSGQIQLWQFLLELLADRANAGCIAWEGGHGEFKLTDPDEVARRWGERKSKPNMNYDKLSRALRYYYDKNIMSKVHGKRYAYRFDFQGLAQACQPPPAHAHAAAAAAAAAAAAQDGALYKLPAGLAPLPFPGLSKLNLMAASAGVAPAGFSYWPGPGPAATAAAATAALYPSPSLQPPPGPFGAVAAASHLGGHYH
As to conditions: protein: recombinant; tags: N-terminal GST; dsDNA, one strand shown. The method in brief:
(§1)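 Binding signal is each hexamer's read frequency for a factor divided by its frequency in the tag-only sample. The factors were GST-fused human transcription factors from yeast, captured on glutathione beads, DNA-barcoded and pooled with that sample. Pools were incubated with 200 nmole of a random double-stranded 16-mer DNA library in Tris/NaCl/DTT/glycerol buffer at room temperature for 30 min, then washed, crosslinked with 0.1% formaldehyde, proximity-ligated with BsaI/T4 ligase (1 h, 37 °C), PCR-amplified and sequenced on an Illumina NextSeq500.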

In a further assay the target is ETV5 (Homo sapiens, UniProt P41161 1-510). The settings on record: protein: recombinant; tags: N-terminal GST; dsDNA, one strand shown. The method in brief: as §1
Sequence of ETV5 (P41161 whole entry): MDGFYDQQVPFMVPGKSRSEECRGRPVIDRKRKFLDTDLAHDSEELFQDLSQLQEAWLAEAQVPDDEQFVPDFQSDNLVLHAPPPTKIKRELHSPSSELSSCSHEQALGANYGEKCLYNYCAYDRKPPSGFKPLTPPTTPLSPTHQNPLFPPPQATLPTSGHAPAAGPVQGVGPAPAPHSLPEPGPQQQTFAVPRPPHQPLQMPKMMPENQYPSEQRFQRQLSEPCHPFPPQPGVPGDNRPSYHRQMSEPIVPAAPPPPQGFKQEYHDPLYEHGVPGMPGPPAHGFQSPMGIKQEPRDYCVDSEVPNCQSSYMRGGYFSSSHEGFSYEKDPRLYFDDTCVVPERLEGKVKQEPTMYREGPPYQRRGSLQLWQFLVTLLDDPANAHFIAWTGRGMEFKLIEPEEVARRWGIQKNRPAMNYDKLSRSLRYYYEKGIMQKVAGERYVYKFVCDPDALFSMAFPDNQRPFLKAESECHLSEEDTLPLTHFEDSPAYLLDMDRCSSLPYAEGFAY
Another assay addresses HSF1 (Homo sapiens, UniProt Q00613 1-529). The settings on record: protein: recombinant; tags: N-terminal GST; chain copies: 3; dsDNA, one strand shown. The method in brief: as §1
Another assay has as its target T2, SPIC (Homo sapiens, UniProt Q8N5J4 1-248).
T2 sequence: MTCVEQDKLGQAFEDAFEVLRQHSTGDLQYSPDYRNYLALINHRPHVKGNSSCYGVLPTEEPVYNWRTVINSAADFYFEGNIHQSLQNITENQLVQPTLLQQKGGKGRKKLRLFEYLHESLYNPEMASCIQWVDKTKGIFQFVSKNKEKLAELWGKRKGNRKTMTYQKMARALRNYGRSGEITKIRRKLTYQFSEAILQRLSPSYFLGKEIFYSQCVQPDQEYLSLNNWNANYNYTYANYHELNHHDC
The settings on record: protein: recombinant; tags: N-terminal GST; dsDNA, one strand shown. In outline: as §1

For another assay, the target named is ELF4 (Homo sapiens, UniProt Q99607 1-663). As to conditions: protein: recombinant; tags: N-terminal GST; dsDNA, one strand shown. In outline: as §1
Sequence of ELF4 (Q99607 whole entry): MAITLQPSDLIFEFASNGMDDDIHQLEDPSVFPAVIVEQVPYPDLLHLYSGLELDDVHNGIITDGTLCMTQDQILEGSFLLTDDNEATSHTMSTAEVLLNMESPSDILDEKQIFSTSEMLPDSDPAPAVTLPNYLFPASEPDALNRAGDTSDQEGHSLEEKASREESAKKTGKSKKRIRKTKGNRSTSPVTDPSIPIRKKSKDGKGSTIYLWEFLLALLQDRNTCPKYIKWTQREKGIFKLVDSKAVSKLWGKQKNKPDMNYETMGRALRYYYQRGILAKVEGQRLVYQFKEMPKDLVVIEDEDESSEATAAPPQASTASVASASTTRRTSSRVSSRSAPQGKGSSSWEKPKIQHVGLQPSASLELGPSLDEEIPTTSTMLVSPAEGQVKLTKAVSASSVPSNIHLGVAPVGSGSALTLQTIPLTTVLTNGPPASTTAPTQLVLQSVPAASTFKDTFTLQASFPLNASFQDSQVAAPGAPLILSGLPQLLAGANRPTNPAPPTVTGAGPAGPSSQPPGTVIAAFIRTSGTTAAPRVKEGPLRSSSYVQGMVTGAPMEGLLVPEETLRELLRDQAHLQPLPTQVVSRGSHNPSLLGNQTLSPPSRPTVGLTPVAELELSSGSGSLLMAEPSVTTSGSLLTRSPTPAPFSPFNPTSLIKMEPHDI
A further assay addresses T3, ELK4 (Homo sapiens, UniProt P28324-2 1-405).
T3 sequence: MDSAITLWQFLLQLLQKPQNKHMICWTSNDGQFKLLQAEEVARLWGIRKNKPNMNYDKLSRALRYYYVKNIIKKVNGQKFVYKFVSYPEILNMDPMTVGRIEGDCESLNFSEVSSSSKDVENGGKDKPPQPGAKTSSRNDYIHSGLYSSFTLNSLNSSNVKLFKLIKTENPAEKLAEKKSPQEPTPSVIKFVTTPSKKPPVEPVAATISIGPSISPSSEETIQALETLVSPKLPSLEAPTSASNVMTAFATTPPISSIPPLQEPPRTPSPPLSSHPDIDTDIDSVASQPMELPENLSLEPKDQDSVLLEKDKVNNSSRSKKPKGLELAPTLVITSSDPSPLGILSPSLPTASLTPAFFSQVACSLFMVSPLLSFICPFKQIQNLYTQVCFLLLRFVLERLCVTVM
The settings on record: protein: recombinant; tags: N-terminal GST; dsDNA, one strand shown. In outline: as §1

In the next assay the target is T4, ETV2 (Homo sapiens, UniProt O00321 1-342).
T4 sequence: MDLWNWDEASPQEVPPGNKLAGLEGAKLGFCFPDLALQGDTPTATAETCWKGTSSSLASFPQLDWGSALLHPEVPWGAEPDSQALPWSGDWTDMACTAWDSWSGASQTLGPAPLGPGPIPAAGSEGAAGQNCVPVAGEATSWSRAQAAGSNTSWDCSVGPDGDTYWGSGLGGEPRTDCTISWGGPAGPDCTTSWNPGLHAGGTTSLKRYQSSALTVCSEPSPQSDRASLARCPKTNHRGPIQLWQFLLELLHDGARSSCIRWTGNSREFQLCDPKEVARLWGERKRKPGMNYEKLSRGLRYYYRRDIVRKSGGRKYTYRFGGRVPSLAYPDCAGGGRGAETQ
The settings on record: protein: recombinant; tags: N-terminal GST; dsDNA, one strand shown. In outline: as §1

The target in a further assay is T5, ELF3 (Homo sapiens, UniProt P78545 1-371).
T5 sequence: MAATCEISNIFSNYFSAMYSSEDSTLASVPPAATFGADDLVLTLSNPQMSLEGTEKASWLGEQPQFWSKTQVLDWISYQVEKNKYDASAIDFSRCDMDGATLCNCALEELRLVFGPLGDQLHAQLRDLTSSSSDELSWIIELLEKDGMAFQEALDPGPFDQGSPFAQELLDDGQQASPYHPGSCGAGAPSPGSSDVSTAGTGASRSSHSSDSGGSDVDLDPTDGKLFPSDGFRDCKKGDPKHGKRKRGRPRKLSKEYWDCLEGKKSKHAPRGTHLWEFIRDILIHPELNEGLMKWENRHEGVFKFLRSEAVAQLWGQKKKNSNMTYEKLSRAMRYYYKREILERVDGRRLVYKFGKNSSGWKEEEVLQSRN
As to conditions: protein: recombinant; tags: N-terminal GST; dsDNA, one strand shown. In outline: as §1

The target in the next assay is CRX (Homo sapiens, UniProt O43186 1-299). As to conditions: protein: recombinant; tags: N-terminal GST; dsDNA, one strand shown. The method in brief:
as §1

The next assay deals with ETV1 (Homo sapiens, UniProt P50549 1-477). As to conditions: protein: recombinant; tags: N-terminal GST; dsDNA, one strand shown. In outline:
as §1

The target of another assay is T6, ERF (Homo sapiens, UniProt P50548 1-548).
T6 sequence: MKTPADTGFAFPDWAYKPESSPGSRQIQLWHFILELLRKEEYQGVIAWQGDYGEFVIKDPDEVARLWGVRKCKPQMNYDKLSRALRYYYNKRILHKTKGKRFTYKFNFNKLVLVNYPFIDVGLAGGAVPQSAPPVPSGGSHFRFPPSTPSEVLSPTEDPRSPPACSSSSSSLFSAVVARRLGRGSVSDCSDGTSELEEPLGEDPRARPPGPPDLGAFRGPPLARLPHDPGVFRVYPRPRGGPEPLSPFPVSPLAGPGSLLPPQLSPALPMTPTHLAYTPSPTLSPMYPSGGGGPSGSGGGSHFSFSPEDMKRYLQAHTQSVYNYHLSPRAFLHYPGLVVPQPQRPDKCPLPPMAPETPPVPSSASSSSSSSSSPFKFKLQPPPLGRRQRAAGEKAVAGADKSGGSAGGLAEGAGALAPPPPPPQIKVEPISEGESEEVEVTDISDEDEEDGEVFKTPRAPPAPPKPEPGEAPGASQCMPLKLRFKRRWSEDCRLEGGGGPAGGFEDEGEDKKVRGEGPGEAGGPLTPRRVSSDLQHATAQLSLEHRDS
The settings on record: protein: recombinant; tags: N-terminal GST; dsDNA, one strand shown. In outline:
as §1

The next assay addresses T7, ETV3L (Homo sapiens, UniProt Q6ZN32 1-361).
T7 sequence: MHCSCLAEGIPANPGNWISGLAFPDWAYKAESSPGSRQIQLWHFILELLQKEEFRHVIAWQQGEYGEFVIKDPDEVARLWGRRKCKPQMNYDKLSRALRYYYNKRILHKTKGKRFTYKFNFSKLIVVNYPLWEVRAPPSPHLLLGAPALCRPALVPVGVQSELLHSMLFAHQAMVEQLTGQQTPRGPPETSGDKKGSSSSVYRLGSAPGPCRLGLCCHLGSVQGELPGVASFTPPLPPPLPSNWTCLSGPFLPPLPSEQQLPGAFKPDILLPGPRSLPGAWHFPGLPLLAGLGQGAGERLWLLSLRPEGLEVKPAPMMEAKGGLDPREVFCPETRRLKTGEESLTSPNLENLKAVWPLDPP
As to conditions: protein: recombinant; tags: N-terminal GST; dsDNA, one strand shown. The method in brief: as §1

The target in another assay is T8, ETS2 (Homo sapiens, UniProt P15036 1-469).
T8 sequence: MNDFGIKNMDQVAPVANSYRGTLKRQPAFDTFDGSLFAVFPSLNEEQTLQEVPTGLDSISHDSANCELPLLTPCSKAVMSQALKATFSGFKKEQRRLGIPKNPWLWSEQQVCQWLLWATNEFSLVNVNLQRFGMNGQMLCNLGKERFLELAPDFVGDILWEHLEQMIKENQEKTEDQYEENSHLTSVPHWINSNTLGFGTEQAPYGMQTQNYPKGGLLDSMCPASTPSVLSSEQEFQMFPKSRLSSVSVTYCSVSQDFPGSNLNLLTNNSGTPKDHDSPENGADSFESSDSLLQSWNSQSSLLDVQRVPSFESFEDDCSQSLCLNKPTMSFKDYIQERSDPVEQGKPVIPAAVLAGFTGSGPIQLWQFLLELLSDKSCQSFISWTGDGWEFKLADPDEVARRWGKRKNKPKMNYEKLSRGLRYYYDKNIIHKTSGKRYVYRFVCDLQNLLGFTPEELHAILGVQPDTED
The settings on record: protein: recombinant; tags: N-terminal GST; dsDNA, one strand shown. In outline: as §1

For a further assay, the target named is T9, SPDEF (Homo sapiens, UniProt O95238 1-335).
T9 sequence: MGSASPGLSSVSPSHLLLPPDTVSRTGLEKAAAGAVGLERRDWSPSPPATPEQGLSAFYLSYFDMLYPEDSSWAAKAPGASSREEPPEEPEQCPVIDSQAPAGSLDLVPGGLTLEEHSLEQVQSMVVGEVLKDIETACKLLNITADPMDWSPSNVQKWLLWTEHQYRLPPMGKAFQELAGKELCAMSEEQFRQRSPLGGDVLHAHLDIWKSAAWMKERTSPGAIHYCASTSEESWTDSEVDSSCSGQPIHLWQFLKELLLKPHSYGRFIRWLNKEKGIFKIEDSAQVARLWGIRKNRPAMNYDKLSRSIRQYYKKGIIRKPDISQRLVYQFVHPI
As to conditions: protein: recombinant; tags: N-terminal GST; dsDNA, one strand shown. The method in brief:
as §1

For the next assay, the target named is T10, ETV7 (Homo sapiens, UniProt Q9Y603 1-341).
T10 sequence: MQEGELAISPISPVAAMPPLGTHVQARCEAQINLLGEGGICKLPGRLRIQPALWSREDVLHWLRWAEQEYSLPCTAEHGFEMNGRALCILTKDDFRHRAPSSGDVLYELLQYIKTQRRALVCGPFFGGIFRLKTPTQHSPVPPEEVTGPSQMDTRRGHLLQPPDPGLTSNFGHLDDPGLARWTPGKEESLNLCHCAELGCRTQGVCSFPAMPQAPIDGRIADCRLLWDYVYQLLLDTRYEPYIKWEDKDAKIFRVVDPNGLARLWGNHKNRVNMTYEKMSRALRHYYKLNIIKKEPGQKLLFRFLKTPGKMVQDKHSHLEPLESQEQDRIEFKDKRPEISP
As to conditions: protein: recombinant; tags: N-terminal GST; dsDNA, one strand shown. In outline:
as §1

The target in another assay is T11, ELF5 (Homo sapiens, UniProt Q9UKW6-2 1-255).
T11 sequence: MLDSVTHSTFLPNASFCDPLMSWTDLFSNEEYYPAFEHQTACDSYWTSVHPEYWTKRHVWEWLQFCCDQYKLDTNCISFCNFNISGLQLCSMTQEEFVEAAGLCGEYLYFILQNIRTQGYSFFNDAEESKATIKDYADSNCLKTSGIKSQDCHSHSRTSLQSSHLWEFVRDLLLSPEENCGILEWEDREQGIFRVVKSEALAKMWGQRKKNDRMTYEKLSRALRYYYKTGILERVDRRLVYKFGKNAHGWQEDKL
As to conditions: protein: recombinant; tags: N-terminal GST; dsDNA, one strand shown. In outline:
as §1

The target of another assay is T12, ETV3 (Homo sapiens, UniProt P41162-2 1-143).
T12 sequence: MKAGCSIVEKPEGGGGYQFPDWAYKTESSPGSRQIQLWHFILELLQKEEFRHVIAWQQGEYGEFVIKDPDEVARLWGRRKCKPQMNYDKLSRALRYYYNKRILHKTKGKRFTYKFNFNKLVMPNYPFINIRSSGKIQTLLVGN
The settings on record: protein: recombinant; tags: N-terminal GST; dsDNA, one strand shown. In outline: as §1

Another assay concerns the target ETV6 (Homo sapiens, UniProt P41212 1-452). The settings on record: protein: recombinant; tags: N-terminal GST; dsDNA, one strand shown. In outline: as §1

Sequence of ETV6 (P41212 whole entry): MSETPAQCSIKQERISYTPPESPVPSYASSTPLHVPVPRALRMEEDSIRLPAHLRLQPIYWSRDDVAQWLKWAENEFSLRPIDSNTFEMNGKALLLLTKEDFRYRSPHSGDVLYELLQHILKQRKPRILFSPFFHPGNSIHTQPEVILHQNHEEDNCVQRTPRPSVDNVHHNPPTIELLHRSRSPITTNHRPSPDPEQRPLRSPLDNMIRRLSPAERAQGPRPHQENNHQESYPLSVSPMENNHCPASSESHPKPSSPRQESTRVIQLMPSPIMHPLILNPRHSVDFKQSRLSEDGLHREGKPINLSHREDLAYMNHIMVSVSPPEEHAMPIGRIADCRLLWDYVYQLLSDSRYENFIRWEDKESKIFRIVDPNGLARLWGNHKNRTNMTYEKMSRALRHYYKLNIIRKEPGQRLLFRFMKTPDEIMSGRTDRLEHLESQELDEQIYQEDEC
Sequence of ETV1 (P50549 whole entry): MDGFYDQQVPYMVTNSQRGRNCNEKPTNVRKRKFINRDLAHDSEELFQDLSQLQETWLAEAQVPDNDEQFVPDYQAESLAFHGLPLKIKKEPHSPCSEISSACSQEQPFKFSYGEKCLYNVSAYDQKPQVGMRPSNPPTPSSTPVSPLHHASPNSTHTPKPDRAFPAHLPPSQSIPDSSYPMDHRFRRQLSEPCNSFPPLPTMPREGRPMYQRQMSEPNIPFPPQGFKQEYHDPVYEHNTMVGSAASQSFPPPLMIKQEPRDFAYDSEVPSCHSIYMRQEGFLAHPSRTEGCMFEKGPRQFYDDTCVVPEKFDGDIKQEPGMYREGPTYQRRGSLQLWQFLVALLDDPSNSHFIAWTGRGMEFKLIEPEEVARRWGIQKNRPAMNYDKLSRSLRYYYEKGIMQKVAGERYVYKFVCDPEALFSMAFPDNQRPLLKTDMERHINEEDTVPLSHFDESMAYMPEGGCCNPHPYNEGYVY
Sequence of HSF1 (Q00613 whole entry): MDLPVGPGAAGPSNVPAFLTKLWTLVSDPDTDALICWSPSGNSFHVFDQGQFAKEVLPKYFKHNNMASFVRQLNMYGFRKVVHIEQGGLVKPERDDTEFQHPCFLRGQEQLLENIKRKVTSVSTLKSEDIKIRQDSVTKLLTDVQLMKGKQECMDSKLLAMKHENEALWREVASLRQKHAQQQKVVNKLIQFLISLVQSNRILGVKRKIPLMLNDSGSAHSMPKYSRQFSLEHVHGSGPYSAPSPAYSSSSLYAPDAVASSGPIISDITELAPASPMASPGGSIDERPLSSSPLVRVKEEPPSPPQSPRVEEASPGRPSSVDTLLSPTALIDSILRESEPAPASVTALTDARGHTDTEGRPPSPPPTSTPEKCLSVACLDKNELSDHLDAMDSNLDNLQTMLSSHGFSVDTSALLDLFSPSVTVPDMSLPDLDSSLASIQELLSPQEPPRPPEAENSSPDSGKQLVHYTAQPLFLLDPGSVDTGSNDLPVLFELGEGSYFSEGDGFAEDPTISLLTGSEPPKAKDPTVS
Sequence of CRX (O43186 whole entry): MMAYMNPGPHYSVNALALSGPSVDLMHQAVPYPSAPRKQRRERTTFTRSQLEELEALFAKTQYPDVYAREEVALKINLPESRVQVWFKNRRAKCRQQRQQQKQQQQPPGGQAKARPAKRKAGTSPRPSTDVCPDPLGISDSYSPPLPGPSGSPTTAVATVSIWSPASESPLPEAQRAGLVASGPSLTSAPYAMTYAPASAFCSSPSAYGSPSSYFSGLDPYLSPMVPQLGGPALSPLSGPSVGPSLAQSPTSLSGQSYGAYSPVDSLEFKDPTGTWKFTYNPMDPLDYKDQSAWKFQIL

Take CTACAT: the binding signal with FEV is 1.44 fold enrichment (6-mer frequency, TF over GST control); in the assay with ETV5 it was 1.45 fold enrichment (6-mer frequency, TF over GST control); in the assay with HSF1 it was 1.17 fold enrichment (6-mer frequency, TF over GST control); with SPIC it was 1.51 fold enrichment (6-mer frequency, TF over GST control); in the assay with ELF4, 1.37 fold enrichment (6-mer frequency, TF over GST control); with ELK4, 1.33 fold enrichment (6-mer frequency, TF over GST control). The binding signal with ETV2 was 1.31 fold enrichment (6-mer frequency, TF over GST control); with ELF3, 1.28 fold enrichment (6-mer frequency, TF over GST control); with CRX it was 1.11 fold enrichment (6-mer frequency, TF over GST control); with ETV1, 1.41 fold enrichment (6-mer frequency, TF over GST control); in the assay with ERF, 1.66 fold enrichment (6-mer frequency, TF over GST control); with ETV3L, 1.41 fold enrichment (6-mer frequency, TF over GST control). Besides, the binding signal with ETS2 was 1.43 fold enrichment (6-mer frequency, TF over GST control); with SPDEF, 1.5 fold enrichment (6-mer frequency, TF over GST control); with ETV7, 1.32 fold enrichment (6-mer frequency, TF over GST control); with ELF5, 1.53 fold enrichment (6-mer frequency, TF over GST control); with ETV3, 1.44 fold enrichment (6-mer frequency, TF over GST control); with ETV6, 1.43 fold enrichment (6-mer frequency, TF over GST control).
